# Compounds without any hit were thinned out: in the full panel of roughly 83,000, 20% have a hit.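 A percent growth of 40 corresponds to 60% growth inhibition; 0 means no net growth; -100 means all cells died. Active threshold: below 10.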 Unmarked numbers belong to inactive results. Calls of active or inactive are those of the source.
# Columns and labels:
# Experiment in all cases: NCI-60 one-dose screen, 48 h (100 = growth as untreated, 0 = no growth, -100 = all killed)
# Settings in all cases: 10 µM
# RPMI-8226 leukemia = test system: RPMI-8226 leukemia
# OVCAR-8 ovarian = test system: OVCAR-8 ovarian
# OVCAR-5 ovarian = test system: OVCAR-5 ovarian
# OVCAR-4 ovarian = test system: OVCAR-4 ovarian
# SK-OV-3 ovarian = test system: SK-OV-3 ovarian
# IGROV1 ovarian = test system: IGROV1 ovarian
# OVCAR-3 ovarian = test system: OVCAR-3 ovarian
# HS 578T breast = test system: HS 578T breast
# NCI/ADR-RES ovarian = test system: NCI/ADR-RES ovarian
# T-47D breast = test system: T-47D breast
# BT-549 breast = test system: BT-549 breast
# MDA-MB-435 melanoma = test system: MDA-MB-435 melanoma
# SW-620 colon = test system: SW-620 colon
# MCF7 breast = test system: MCF7 breast
# HCT-116 colon = test system: HCT-116 colon
# HCC-2998 colon = test system: HCC-2998 colon
# KM12 colon = test system: KM12 colon
SMILES,growth (RPMI-8226 leukemia),growth (OVCAR-8 ovarian),growth (OVCAR-5 ovarian),growth (OVCAR-4 ovarian),growth (SK-OV-3 ovarian),growth (IGROV1 ovarian),growth (OVCAR-3 ovarian),growth (HS 578T breast),growth (NCI/ADR-RES ovarian),growth (T-47D breast),growth (BT-549 breast),growth (MDA-MB-435 melanoma),growth (SW-620 colon),growth (MCF7 breast),growth (HCT-116 colon) [%],growth (HCC-2998 colon),growth (KM12 colon)
NC(=S)N=Nc1c(O)c2ccccc2c2ccccc12,58.7%,36%,107%,73.6%,92.3%,68.9%,29.9%,62%,27.1%,68.3%,49.5%,-85.5% (active),47%,24.5%,32,98.6%,92%
COc1ccc(NC2=NC(C)(CO)CS2)cc1 (stereo not drawn),83.6%,74.3%,103%,97.7%,104%,87.7%,112%,99.3%,106%,101%,98.4%,101%,104%,88.6%,102,104%,104%
Cc1ncc(-c2ccoc2)c(NC2CCCCCC2)n1,105%,99.1%,107%,105%,93.8%,96.4%,101%,111%,102%,92%,115%,110%,111%,112%,99.8,105%,105%
O=C(CC(NC(=O)OCc1ccccc1)C(=O)OCc1ccccc1)OCc1ccccc1 (stereo not drawn),99.2%,99%,103%,109%,95.1%,108%,110%,97.9%,98%,100%,112%,102%,91.6%,102%,97.4,,108%
COc1cc(-c2nc(-c3nnc(-c4ccccc4Cl)o3)c3ccccn23)cc(OC)c1OC,50.2%,47.8%,92.5%,77.4%,84.5%,111%,86.4%,83.1%,66.4%,61.4%,89.5%,100%,104%,81.9%,97,94.7%,80.5%
Cc1occc1-c1nnc(SCC(=O)c2ccc(NC(=O)CC(C)C)cc2)o1,77.7%,57%,105%,122%,121%,69.1%,104%,119%,104%,102%,108%,97.9%,108%,107%,109,74.5%,99.4%
COc1ccc(Cl)cc1-n1nnc(-c2nc3ccccc3[nH]2)c1N,53.9%,82.4%,96.2%,-79.9% (active),62.6%,85.5%,86.7%,43.3%,92.1%,67.5%,98.8%,88.6%,75.6%,94.3%,,93.4%,
CCN(CC)CCN1CC(=O)Nc2cc(Cl)ccc21,109%,108%,102%,103%,110%,99.9%,109%,94.4%,94.2%,107%,107%,98.8%,86.4%,104%,102,102%,103%
O=C1NC(=O)c2ncccc21,99.3%,100%,107%,113%,101%,107%,113%,124%,106%,102%,91.1%,100%,120%,95.5%,102,103%,107%
O=S(=O)(Nc1ccccn1)c1ccc(N=Nc2ccc(O)c3ncccc23)cc1,-15.1% (active),1.26% (active),22.4%,8.85% (active),-7.21% (active),-1.59% (active),14.4%,13.5%,14.1%,-6.2% (active),1.2% (active),10.1%,11.7%,5.03% (active),,35.7%,14.1%
O=C(Nc1ccncc1)C(=O)c1cn(S(=O)(=O)c2cccc(Cl)c2)c2ccccc12,47.2%,76.2%,107%,74.8%,96.6%,52.7%,45.7%,86.8%,43.6%,70%,49%,1.36% (active),47%,29.3%,24,,51.5%
CC(=O)OCc1cc(-c2nc3ccccc3[nH]c2=O)nn1-c1ccc(Cl)cc1,89.1%,95.4%,99.6%,96.1%,100%,93.2%,116%,100%,90.9%,92.7%,102%,99.7%,111%,85.9%,100,87%,108%
COc1ccc(-c2nn(-c3cccc(NC(=O)Nc4ccc(Cl)c(C(F)(F)F)c4)c3)cc2-c2ccncc2)cc1Cl,-19.2% (active),1.48% (active),39.8%,21.7%,16.7%,15.7%,-2.03% (active),33.8%,9.26% (active),-6.17% (active),11.2%,-24.3% (active),17.7%,1.57% (active),,37.7%,4% (active)
CCN(CC)CCC(CNc1c(C)cnc2cc(Cl)ccc12)c1ccc(Cl)cc1 (stereo not drawn),44%,61.8%,54.6%,56.6%,81.7%,46.4%,70.8%,70.1%,59%,59.6%,67.7%,-7.89% (active),51.2%,39.7%,23,26.7%,79.8%
Cc1ccc(Nc2cc(C)nc(NCCCNc3ccnc4cc(Cl)ccc34)n2)cc1,-63.8% (active),-60.7% (active),1.62% (active),-26.1% (active),-47.5% (active),7.69% (active),-79.9% (active),-58.6% (active),-33% (active),-73% (active),-85.5% (active),-90% (active),-84.3% (active),-95% (active),,-86.3% (active),-49.8% (active)
O=S(=O)(NCCCNc1nccc(-c2c(-c3ccc(F)cc3)nc3sccn23)n1)c1ccc(F)cc1,32.1%,17.7%,62.7%,57.5%,59.7%,18.6%,55.4%,66.8%,31.3%,-2.52% (active),52.8%,20.6%,47.1%,32.8%,28.9,37.6%,27.8%
O=C1OCC2=C1C(c1cccc(Cl)c1)c1cc3c(cc1N2CCO)OCO3 (stereo not drawn),22.4%,25.1%,31.2%,64.5%,19.4%,44%,-50.6% (active),-5.17% (active),-11% (active),62.6%,59.6%,-46.1% (active),21.3%,23.9%,19,,8.24% (active)
Fc1cc(C(F)(F)F)ccc1-c1cncnc1NC1CCCCCC1,76.1%,87.1%,106%,85.3%,101%,96.8%,109%,102%,91.4%,91.8%,96%,104%,101%,92.3%,95.8,107%,107%
